The supplement of paper PMC10849652
The full data set covers some 7,900 targets. This sample favours those with a hit. About 0.6% of all pairs of compound and target were hits. Unmarked numbers belong to inactive results.

Compound: C1COCCN1CCN2C3=CC=CC=C3N=C2NC(=O)C4=CC(=CC=C4)[N+](=O)[O-] [IRAK-1-4 Inhibitor I]
Test: log2 fold change, soluble protein after heating vs DMSO (PISA); higher = thermal stabilisation; K562 cells, 10 uM, 30 min; active = over 0.2 and 3.5 SD of the protein, either way, in both replicates (recomputed)
How it was run: (§1)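 K562 cells at 2×10^6 cells/mL were given 10 μM compound for 30 min. Aliquots then went through 3 min of heating across 48°C-58°C, were pooled, and were extracted in PBS with 0.5% NP-40 at 4°C, and the supernatant after 21,000xg for 90 min was quantified by TMTpro 16plex LC-MS/MS with channel sums equalised. Thermal stability relative to control samples, from duplicates, is given as log2 fold change.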

UniProt P27816, sequence (P27816 whole entry, looked up): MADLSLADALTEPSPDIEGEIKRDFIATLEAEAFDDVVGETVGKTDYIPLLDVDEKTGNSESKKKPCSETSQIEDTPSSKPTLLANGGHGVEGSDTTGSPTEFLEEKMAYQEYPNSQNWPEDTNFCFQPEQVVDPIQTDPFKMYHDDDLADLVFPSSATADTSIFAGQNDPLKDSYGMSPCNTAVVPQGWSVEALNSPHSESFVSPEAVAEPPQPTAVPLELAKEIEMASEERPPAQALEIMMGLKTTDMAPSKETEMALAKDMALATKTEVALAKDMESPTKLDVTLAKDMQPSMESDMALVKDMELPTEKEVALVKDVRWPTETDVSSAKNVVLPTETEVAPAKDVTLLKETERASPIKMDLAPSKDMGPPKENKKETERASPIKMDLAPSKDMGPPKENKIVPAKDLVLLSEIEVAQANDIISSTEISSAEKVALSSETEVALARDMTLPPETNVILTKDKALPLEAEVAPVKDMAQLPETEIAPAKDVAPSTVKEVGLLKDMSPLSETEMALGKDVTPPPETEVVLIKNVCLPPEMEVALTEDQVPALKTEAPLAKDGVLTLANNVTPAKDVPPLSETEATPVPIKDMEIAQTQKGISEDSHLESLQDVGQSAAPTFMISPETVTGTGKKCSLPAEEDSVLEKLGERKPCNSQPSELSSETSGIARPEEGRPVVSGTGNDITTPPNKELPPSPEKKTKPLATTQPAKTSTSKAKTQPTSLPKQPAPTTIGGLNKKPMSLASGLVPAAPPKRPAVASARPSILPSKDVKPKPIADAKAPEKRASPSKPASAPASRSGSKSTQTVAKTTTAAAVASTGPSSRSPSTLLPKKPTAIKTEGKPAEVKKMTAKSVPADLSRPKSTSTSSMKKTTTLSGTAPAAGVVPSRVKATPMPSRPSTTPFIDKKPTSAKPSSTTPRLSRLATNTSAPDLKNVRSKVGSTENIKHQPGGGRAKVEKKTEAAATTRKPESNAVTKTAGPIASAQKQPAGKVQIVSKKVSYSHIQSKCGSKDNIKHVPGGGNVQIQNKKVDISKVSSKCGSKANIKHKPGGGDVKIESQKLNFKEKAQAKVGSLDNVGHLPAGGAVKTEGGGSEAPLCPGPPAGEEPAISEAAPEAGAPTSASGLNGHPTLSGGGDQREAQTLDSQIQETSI
UniProt Q9NUN5, sequence (Q9NUN5 whole entry, looked up): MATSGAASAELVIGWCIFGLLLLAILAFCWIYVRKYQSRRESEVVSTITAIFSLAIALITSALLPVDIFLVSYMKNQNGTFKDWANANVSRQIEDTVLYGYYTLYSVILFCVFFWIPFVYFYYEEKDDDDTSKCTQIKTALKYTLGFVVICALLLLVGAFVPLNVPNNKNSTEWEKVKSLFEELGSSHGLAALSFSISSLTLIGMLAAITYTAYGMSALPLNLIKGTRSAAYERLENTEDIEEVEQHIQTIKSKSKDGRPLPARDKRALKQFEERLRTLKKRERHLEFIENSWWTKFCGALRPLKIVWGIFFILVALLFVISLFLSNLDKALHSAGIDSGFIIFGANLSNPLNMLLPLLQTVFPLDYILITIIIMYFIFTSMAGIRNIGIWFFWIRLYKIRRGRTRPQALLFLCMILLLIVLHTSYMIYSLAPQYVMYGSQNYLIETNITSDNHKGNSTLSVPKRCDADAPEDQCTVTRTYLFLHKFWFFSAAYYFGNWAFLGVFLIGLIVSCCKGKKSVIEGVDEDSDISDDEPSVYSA
UniProt Q9BQD3, sequence (Q9BQD3 whole entry, looked up): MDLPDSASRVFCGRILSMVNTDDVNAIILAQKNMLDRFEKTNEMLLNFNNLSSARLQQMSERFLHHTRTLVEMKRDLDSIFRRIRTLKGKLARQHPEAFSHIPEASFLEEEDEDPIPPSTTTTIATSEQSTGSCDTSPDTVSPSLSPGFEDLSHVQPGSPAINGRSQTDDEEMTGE
UniProt O94889, sequence (O94889 whole entry, looked up): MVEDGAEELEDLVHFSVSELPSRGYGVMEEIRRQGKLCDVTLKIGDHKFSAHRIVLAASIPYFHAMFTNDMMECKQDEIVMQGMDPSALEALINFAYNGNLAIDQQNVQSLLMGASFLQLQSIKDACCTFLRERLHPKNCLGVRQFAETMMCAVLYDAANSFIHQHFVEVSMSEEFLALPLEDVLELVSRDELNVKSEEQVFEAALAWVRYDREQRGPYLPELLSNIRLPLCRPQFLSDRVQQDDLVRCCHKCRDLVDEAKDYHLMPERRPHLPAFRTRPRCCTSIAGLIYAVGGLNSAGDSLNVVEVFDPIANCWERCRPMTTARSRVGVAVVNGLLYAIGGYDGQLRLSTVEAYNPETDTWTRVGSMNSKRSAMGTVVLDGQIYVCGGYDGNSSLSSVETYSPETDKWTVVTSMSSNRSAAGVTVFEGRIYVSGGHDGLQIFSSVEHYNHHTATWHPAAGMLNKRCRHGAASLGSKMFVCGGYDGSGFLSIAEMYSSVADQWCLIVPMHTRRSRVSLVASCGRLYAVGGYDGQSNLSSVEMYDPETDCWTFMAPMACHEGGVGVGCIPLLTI
UniProt Q92551, sequence (Q92551 whole entry, looked up): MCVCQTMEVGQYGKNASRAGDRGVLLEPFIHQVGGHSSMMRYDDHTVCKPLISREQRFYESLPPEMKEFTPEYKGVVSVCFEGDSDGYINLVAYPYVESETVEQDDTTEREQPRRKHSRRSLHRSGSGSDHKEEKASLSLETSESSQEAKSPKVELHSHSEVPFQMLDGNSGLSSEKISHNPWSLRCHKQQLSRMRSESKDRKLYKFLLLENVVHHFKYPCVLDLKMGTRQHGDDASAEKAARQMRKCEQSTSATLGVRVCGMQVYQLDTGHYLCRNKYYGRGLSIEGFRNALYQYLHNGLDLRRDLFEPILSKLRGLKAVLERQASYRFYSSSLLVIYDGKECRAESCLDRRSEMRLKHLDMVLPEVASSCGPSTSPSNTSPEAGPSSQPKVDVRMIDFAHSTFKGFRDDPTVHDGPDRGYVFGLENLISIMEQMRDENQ
UniProt Q9BQK8, sequence (Q9BQK8 whole entry, looked up): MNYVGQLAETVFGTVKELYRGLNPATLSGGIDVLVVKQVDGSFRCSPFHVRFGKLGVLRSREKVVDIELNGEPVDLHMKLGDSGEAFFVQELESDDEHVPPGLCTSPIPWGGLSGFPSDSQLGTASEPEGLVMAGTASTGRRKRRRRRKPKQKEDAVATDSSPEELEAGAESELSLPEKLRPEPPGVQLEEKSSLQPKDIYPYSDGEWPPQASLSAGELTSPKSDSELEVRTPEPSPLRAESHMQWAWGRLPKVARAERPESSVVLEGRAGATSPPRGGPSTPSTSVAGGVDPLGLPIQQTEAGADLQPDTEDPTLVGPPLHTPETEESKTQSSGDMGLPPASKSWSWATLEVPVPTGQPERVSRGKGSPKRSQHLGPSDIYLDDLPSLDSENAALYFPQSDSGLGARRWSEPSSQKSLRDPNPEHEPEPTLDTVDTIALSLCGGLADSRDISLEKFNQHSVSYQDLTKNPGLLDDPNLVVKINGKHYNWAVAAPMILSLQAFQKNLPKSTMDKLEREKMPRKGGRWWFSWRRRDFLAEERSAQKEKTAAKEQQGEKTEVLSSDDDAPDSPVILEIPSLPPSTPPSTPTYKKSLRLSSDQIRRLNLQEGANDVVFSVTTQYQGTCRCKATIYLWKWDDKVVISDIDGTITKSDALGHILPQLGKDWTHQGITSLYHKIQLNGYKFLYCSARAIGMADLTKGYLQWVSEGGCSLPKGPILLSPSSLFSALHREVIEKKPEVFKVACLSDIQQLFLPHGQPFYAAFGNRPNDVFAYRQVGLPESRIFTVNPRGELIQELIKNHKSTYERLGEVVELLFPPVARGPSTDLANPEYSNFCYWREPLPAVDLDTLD
UniProt Q9NQX7, sequence (Q9NQX7 whole entry, looked up): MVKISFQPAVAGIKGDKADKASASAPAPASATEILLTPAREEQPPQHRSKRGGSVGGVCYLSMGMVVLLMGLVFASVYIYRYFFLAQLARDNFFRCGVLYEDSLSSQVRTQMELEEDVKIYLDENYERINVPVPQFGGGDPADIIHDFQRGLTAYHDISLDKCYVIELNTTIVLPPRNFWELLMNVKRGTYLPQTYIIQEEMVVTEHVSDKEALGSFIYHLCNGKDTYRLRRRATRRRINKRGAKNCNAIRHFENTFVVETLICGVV
UniProt Q9H3U5, sequence (Q9H3U5 whole entry, looked up): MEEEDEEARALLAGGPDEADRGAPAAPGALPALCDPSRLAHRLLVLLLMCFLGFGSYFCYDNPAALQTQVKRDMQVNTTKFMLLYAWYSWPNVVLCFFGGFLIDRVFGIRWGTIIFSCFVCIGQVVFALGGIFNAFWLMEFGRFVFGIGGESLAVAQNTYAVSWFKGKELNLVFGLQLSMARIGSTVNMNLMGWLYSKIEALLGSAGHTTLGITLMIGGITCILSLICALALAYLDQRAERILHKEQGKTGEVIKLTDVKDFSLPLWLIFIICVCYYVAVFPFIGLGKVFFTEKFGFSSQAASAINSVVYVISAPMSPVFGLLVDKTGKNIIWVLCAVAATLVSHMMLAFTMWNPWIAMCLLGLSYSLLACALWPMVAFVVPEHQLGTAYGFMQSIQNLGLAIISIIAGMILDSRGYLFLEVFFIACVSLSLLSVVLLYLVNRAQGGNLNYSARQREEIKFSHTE
UniProt Q15759, sequence (Q15759 whole entry, looked up): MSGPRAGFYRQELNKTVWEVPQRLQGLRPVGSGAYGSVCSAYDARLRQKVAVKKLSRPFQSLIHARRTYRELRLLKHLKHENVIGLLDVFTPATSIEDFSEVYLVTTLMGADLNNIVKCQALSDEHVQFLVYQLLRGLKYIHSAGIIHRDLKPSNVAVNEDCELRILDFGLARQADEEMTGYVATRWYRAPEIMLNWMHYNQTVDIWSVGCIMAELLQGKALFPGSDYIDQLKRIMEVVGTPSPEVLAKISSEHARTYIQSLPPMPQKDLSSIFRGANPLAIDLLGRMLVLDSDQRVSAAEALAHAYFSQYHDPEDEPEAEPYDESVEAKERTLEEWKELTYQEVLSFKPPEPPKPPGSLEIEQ
UniProt O15243, sequence (O15243 whole entry, looked up): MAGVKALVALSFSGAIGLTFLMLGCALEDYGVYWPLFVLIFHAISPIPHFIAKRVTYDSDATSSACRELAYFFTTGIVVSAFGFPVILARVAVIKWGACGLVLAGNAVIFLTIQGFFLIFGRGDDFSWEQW

Target	log2 fold change
MAPRE3 isoform 2 (UniProt Q9UPY8)	-0.384
LRRFIP1 isoform 4 (UniProt Q32MZ4)	-0.06
IKZF1 (UniProt R9R4D9)	-0.1
MAPK11 (UniProt Q15759)	-0.22
IGFBP3 isoform 2 (UniProt P17936)	0.115
MAML1 (UniProt Q92585)	0.117
MAPK7 (UniProt Q13164)	-0.033
ING5 (UniProt Q8WYH8)	0.101
ITPRID2 (UniProt P28290)	0.004
LYN isoform 2 (UniProt P07948)	0.04
MAP3K20 isoform 2 (UniProt Q9NYL2)	-0.164

Compound: C=CC(=O)N1CCC[C@@H](n2nc(-c3ccc(Oc4ccccc4)cc3)c3c(N)ncnc32)C1 [ibrutinib]
Test: as above
How it was run: as §1

Target	log2 fold change
MAP4 isoform 5 (UniProt P27816)	0.076
MARCHF3 (UniProt Q86UD3)	0.073
KLHL18 (UniProt O94889)	0.082
IP6K1 (UniProt Q92551)	0.05
LPIN3 isoform 2 (UniProt Q9BQK8)	-0.041
MFAP3 (UniProt P55082)	-0.027
ITM2C (UniProt Q9NQX7)	-0.069
MFSD1 isoform 6 (UniProt Q9H3U5)	0.017
LMBRD1 (UniProt Q9NUN5)	0.036
LOX (UniProt P28300)	0.074
KMT2C isoform 3 (UniProt Q8NEZ4)	0.007
LAPTM4B (UniProt Q86VI4)	0.019
KXD1 (UniProt Q9BQD3)	0.092
IPP (UniProt Q9Y573)	0.041
IKZF1 isoform 2 (UniProt Q13422)	0.252
MCOLN3 (UniProt Q8TDD5)	-0.17

Compound: CC(=O)c1cnc2ccc(-c3cc(Cl)c(O)c(Cl)c3)nc2c1N[C@H]1CC[C@H](CN(C)C)CC1
Test: as above
How it was run: as §1

Target	log2 fold change
MAP4 isoform 5 (UniProt P27816)	0.142
MAPRE3 isoform 2 (UniProt Q9UPY8)	-0.139
LEPROT (UniProt O15243)	-0.037
KLHL18 (UniProt O94889)	0.104
IP6K1 (UniProt Q92551)	-0.154
LRRFIP1 isoform 4 (UniProt Q32MZ4)	0.163
LPIN3 isoform 2 (UniProt Q9BQK8)	-0.164
LRRCC1 (UniProt Q9C099)	0.047
MFAP3 (UniProt P55082)	-0.067
ITM2C (UniProt Q9NQX7)	-0.07
MFSD1 isoform 6 (UniProt Q9H3U5)	0.025
MED29 (UniProt Q9NX70)	-0.215
MFSD12 isoform 3 (UniProt Q6NUT3)	-0.002
LMBRD1 (UniProt Q9NUN5)	0.026
IGFBP6 (UniProt P24592)	-0.02
KMT2C isoform 3 (UniProt Q8NEZ4)	-0.02
KIF13A isoform 4 (UniProt Q9H1H9)	0.123
KXD1 (UniProt Q9BQD3)	-0.073
IPP (UniProt Q9Y573)	-0.084
MAGED1 isoform 2 (UniProt Q9Y5V3)	0.03
IGFBP3 isoform 2 (UniProt P17936)	0.097
MAPK7 (UniProt Q13164)	1.41 (active)
LYN isoform 2 (UniProt P07948)	-0.246
MAP3K20 isoform 2 (UniProt Q9NYL2)	-0.126

Compound: CC(C)(C)Cn1c(N)nc2ccc(-c3[nH]c(C(C)(C)C)nc3-c3ccc(F)cc3)nc21 [ralimetinib]
Test: as above
How it was run: as §1

Target	log2 fold change
MAP4 isoform 5 (UniProt P27816)	-0.019
KIF21A (UniProt H0YI78)	0.366
KLHL18 (UniProt O94889)	0.055
IP6K1 (UniProt Q92551)	-0.159
LPIN3 isoform 2 (UniProt Q9BQK8)	-0.024
LRRCC1 (UniProt Q9C099)	0.043
ITM2C (UniProt Q9NQX7)	-0.063
MFSD1 isoform 6 (UniProt Q9H3U5)	-0.172
LMBRD1 (UniProt Q9NUN5)	0.088
IGFBP6 (UniProt P24592)	-0.049
KMT2C isoform 3 (UniProt Q8NEZ4)	0.074
MAPK11 (UniProt Q15759)	1.47 (active)
KXD1 (UniProt Q9BQD3)	-0.053
IKZF1 isoform 2 (UniProt Q13422)	0.152
MCOLN3 (UniProt Q8TDD5)	-0.057
MAML1 (UniProt Q92585)	0.013
ITPRID2 (UniProt P28290)	-0.025
